# DT40 TDP1 no CPT: qHTS for Inhibitors of human tyrosyl-DNA phosphodiesterase 1 (TDP1): qHTS in cells in absence of CPT. DT40 Tdp1-/- hTDP1 cells, no CPT, ATP luminescence, 48 h. Potency, µM (top dose mostly 46.2 µM), for inactives: at the top dose activity change, negative = growth inhibition, usual class: inhibitors. 420,000 compounds, 15% hits. AID 686978, 2013; note: potency is the fitted concentration of half-maximal effect; % is set by controls: 0 for no effect and ±100 for the full control effect; nearly all actives have a fitted effect of over 55% in size
#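 Readout: luminescence from CellTiter-Glo after 30 min in the dark at RT. Cells: DT40 Tdp1-/- with stable hTDP1, 400/well. Exposure: compounds alone, ≥48 hr, 37 °C.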
# DT40 TDP1 CPT: DT40-hTDP1 cell growth loss with CPT | chicken DT40 Tdp1-/-;hTDP1 cells + 20 nM CPT, ATP luminescence, 48 h | Potency, µM (highest dose often 46.2 µM), for inactives: at the highest dose activity change, negative = growth inhibition, hits mostly inhibitors | 420,000 compounds, 12% hits | AID 686979; note: potency is the fitted concentration of half-maximal effect; % is set by controls: 0 for no effect and ±100 for the full control effect; nearly all actives have a fitted effect of over 55% in size
#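 Chicken DT40 Tdp1-/- cells stably complemented with human TDP1 were seeded at 400 cells/well in medium containing 20 nM camptothecin, exposed to pin-transferred compounds, and grown at 37 °C for at least 48 hr. Viability was read as ATP luminescence.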
# TGFb SMAD3 inh: inhibitors of TGF-b signaling. HepG2 CAGA-GFP TGF-b/SMAD3 reporter, GFP fluorescence, 18 h; TGF-beta stimulated, 500 pg/mL final. 410,000 compounds, 1.2% hits. AID 588855. Potency, µM (highest dose often 46.1 µM), without a hit: at the highest dose activity, negative = inhibition, most hits filed as inhibitors; note: potency is the fitted concentration of half-maximal effect; % is set by controls: 0 for no effect and ±100 for the full control effect; nearly all actives have a fitted effect of over 65% in size
#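 HEPG2 CAGA-GFP, 1000 cells/well; 2 h settle, 37 C; cpd via pin tool; TGF-b 500 pg/mL final; 18 h, 37 C; GFP imaging ex488/em500-530; %Activity normalised to -TGF-b and +DMSO controls; CRC fit, curve class.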
# IL-1B inflam inh: inflammasome signaling inhibition, IL-1 beta readout; 360,000 compounds, 4.7% hits; THP-1 LPS/ATP IL-1B secretion, AlphaLISA, 16 h; stronger effect = lower value; AID 743279; activity change, % at 57.5 µM; in the data active = activity change below about -50%; inconclusive = mostly about -30% to -49%; note: % is set by controls: 0 for no effect and ±100 for the full control effect
#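 Secreted IL-1B measured by AlphaLISA bead assay after 16 h compound exposure of THP-1 cells; compounds (final up to 57.5 uM) added 1 h before LPS (250 ng/mL) and ATP (1.25 mM) stimulation; lower signal means less secretion.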
# HepG2 tox: counter-screen for TGF-b inhibitors: cytotoxicity in HepG2 cells. 410,000 compounds, 0.76% hits. HepG2 CAGA-GFP viability, ATP luminescence, 18 h. AID 588856. Potency, µM (highest dose often 46.1 µM), without a hit: at the highest dose activity change, negative = cytotoxicity, most hits filed as cytotoxic; note: potency is the fitted concentration of half-maximal effect
#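 CellTiter-Glo luminescence gave cytotoxicity after 18 hours at 37 degrees C. The cells were HepG2 CAGA-GFP in 1% FBS DMEM, stimulated with 500 pg/mL TGF-beta after compound addition. %Activity was normalised to no-cell wells (complete cell-killing) and DMSO (no toxicity), and curves were fitted and classified.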
# TDP1 inh: inhibitors of human tyrosyl-DNA phosphodiesterase TDP1; recombinant TDP1, AlphaScreen DNA substrate cleavage; Potency, µM (top dose mostly 130 µM), without a hit: top-dose activity change, negative = inhibition, actives largely listed as inhibitors; 350,000 compounds, 0.28% hits; AID 485290; note: potency is the fitted concentration of half-maximal effect; % is set by controls: 0 for no effect and ±100 for the full control effect; nearly all actives have a fitted effect of over 40% in size
# Target sequence (Q9NUW8 whole entry, looked up): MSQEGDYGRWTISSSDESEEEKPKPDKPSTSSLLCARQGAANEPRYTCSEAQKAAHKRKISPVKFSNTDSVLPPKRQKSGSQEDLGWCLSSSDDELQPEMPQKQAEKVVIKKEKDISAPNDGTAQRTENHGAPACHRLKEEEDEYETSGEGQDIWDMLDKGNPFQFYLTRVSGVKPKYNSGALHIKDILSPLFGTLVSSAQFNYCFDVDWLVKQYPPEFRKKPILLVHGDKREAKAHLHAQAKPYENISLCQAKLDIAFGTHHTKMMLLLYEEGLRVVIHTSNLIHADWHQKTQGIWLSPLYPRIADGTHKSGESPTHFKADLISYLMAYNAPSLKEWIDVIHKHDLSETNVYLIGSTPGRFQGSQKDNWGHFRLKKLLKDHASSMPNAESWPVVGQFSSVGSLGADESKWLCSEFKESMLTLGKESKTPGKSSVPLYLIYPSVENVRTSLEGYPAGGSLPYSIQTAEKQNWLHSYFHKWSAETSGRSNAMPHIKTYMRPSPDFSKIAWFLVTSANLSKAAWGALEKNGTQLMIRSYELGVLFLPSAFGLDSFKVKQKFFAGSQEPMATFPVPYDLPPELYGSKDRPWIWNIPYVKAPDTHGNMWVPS
#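 Recombinant E. coli-expressed Tdp1 (1 nM) preincubated with compound 15 min at RT, then 5'-biotin/3'-phosphotyrosine-FITC DNA substrate (15 nM) added for 5 min. AlphaScreen beads (10 ug/ml) added, 10 min RT; tyrosine-FITC cleavage read as signal loss.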
# * marks the source's active call; other numbers are inactive results; i = inactive; u = inconclusive; x = no result shown; [ ] = remark or other dose. In the library only some 18% were active in any assay of this set; here they are far more common. Unless noted, calls come from the whole dose curve; as a rule, active = well fitted curve in the direction sought with a large enough effect; inconclusive = small, poorly fitted or top-dose-only effect, or another doubt; inactive = no such curve, though single readings can be large; an effect the other way counts as inactive or inconclusive.
SMILES,DT40 TDP1 no CPT,DT40 TDP1 CPT,TGFb SMAD3 inh,IL-1B inflam inh,HepG2 tox,TDP1 inh
CCOc1ccc(NC(=O)Cn2ncc3c2-c2cc(C)ccc2OC3)cc1,-15%,-9%,-10%,x,-7%,3%
CC1(C(=O)NS(=O)(=O)C2CC2)CCCN(C(=O)c2ccc(C(F)(F)F)cc2)C1 (stereo not given),0.65µM*,0.73µM*,u,34,2%,x
COc1ccc(Cl)cc1NC(=O)c1cccc(-n2cnnn2)c1,0%,-2%,9%,-9,2%,-10%
CCn1c(=O)c2sccc2n2c(CCCC(=O)N3CCN(c4ccccc4OC)CC3)nnc12,u,u,u,x,-20%,0%
CC(=O)N1CCOc2ccc(S(=O)(=O)NCCc3ccccc3)cc21,-20%,-17%,1%,1,-3%,3%
COc1ccc2c(c1)c1c(c(=O)n(-c3ccccc3C)c(=O)n1Cc1cccc(C(F)(F)F)c1)n2C,3.7µM*,3.7µM*,-18%,x,5%,6%
NC(=O)Cn1c(=O)n(CCc2ccccc2)c(=O)c2c3c(sc21)CCCC3,-19%,-20%,0%,-4,-2%,-2%
CCN(CC)C(=O)COc1ccc(-c2nnc(Nc3ccc(OC)c(C(=O)NC)c3)c3ccccc23)cc1,21µM*,u,15%,-79*,-8%,8%
CN(CC(=O)Nc1ccc(Cl)c(C(F)(F)F)c1)C(=O)C1CC(=O)N(Cc2ccco2)C1 (stereo not given),23µM*,13µM*,5%,-21,-9%,x
CC[C@H](C)[C@H](NC(=O)[C@H](Cc1ccc(O)cc1)NC(=O)[C@@H](NC(=O)[C@H](CCCN=C(N)N)NC(=O)[C@@H](N)CC(=O)O)C(C)C)C(=O)N[C@@H](Cc1ccc(N)cc1)C(=O)N1CCC[C@H]1C(=O)N[C@@H](Cc1ccccc1)C(=O)O,x,x,x,x,x,7%
COC(=O)C1=C/C=C\CN(C(c2ccccc2)c2ccccc2)/C=C\1C(=O)OC,21µM*,u,-20%,13,-66%,x
CC(c1ccccc1)C(NC(=O)OCC1c2ccccc2-c2ccccc21)C(=O)O (stereo not given),-17%,u,-24%,20,-9%,1%
CCN(CC)CCn1c2c(c(SCC(=O)Nc3ccc(F)c(F)c3)nc1=O)CCC2,7%,-6%,4%,-66*,-17%,-2%
O=C(N/N=C1\CCCc2c1[nH]c1ccc(Cl)cc21)c1ccncc1,10µM*,12µM*,-25%,u,-34%,-1%
CN(C)CCCn1c(=O)n(Cc2ccco2)c(=O)c2c3c(sc21)CCCCC3,u,u,u,x,13µM*,1%
Cc1c(C(=O)N2CCCC2)oc2c1-c1nn(CC(=O)NCc3ccccc3Br)cc1CC2,21µM*,u,u,x,-9%,8%
O=C(Nc1ccc2nc(SCCOc3ccccc3Cl)sc2c1)c1cccs1,u,u,2%,x,-19%,-4%
CCOC(=O)c1c(NC(=O)c2ccc(S(=O)(=O)N3CCC(C)CC3)cc2)sc2c1CCN(C(C)C)C2,15µM*,23µM*,24%,x,-65%,3%
CCN(C1CCCCC1)S(=O)(=O)c1ccc(S(=O)(=O)NCCc2ccncc2)cc1,-29%,u,-20%,0,-1%,6%
O=C(Nc1cccc(C(=O)OCc2cc(=O)n3nc(C4CC4)sc3n2)c1)c1cccc(Cl)c1,16µM*,12µM*,22%,x,2%,4%
CN(C)CCNC(=O)c1ccccc1,-10%,-13%,-8%,15,-2%,0%
Cc1cccc(C(=O)N2CCc3cc(CNS(=O)(=O)c4ccc(F)c(Cl)c4)ccc32)c1,1.2µM*,1.6µM*,-12%,x,-18%,0%
c1ccc(-c2nnc3sc(-c4cc5ccccc5o4)nn23)cc1,u,16µM*,8%,-29,-31%,3%
C=Cc1ccc(Cn2c(C(=O)O)c(CNC3CCCCC3)c3ccc(C)cc32)cc1,-17%,-5%,-4%,x,-32%,3%
CC1=C(c2ccccc2)C(=S)NC(C)(C)C1,-10%,-13%,-7%,30,20%,x
SMILES,DT40 TDP1 no CPT,DT40 TDP1 CPT,TGFb SMAD3 inh,IL-1B inflam inh,HepG2 tox,TDP1 inh
O=C1c2cc(S(=O)(=O)NCCO)ccc2-c2ccc(S(=O)(=O)NCCO)cc21,-17%,30%,19%,-13,18%,-8%
FC(F)(F)c1ccccc1Cc1c(C2CCCCC2)nc2ccc(Br)cn12,u,u,u,-1,-67%,x
Cn1c(=O)c2c(nc(N3CCOCC3)n2Cc2ccccc2F)n(C)c1=O,u,u,19%,x,1%,x
Cc1cc(C(=O)O/N=C(\N)c2ccc(C(C)(C)C)cc2)no1,-18%,-15%,-12%,-21,-12%,-3%
Cc1cc(OCCCC(=O)NCCc2nnc3ccccn23)ccc1Cl,16µM*,u,-4%,18,-21%,-1%
COc1ccccc1NC(=O)COC(=O)c1ccc2ccccc2n1,-23%,-15%,-12%,0,-6%,-7%
CCc1ccc(NS(=O)(=O)c2ccc3[nH]cc(C(=O)N(C)Cc4ccco4)c(=O)c3c2)cc1,15µM*,u,-1%,34,-9%,x
CCc1cc2cc(C(=O)N3CCN(Cc4ccccc4)CC3)sc2s1,u,u,u,-85*,-14%,2%
Cc1cccc(NC(=O)CCN2C(=O)C3C4C=CC(C4)C3C2=O)n1 (stereo not given),23µM*,16µM*,-16%,5,-4%,9%
Nc1ncnc2c1ncn2[C@@H]1O[C@H](CNCc2ccc(OCc3ccccc3)cc2)[C@@H](O)[C@H]1O,10µM*,18µM*,16%,0,-28%,-1%
CCOC(=O)c1cc(-c2ccc(C)cc2)n(CC(=O)Nc2ccc(OC)cc2OC)c1C,u,23µM*,3%,x,-5%,-1%
O=C(O)c1cc(/C=C/C(=O)c2cc(F)ccc2O)c2c(c1)COCO2,u,-29%,u,-14,0%,x
COc1ccc(C(=O)N/C(=C\c2ccc(-c3cccc([N+](=O)[O-])c3)o2)C(=O)NCCCN2CCOCC2)cc1,16µM*,u,0%,-25,-43%,x
Cc1cccc(OCC(=O)N(Cc2ccccc2)c2c(N)n(Cc3ccccc3)c(=O)[nH]c2=O)c1,u,18µM*,-4%,u,-12%,0%
CCOC(=O)C1=C[C@@H](C(C)C)N(S(=O)(=O)c2ccc([N+](=O)[O-])cc2)[C@H]1c1ccccc1,u,u,u,-1,-24%,x
COc1ccc(OC)c(CCNC(=O)C(=O)Nc2ccc3nc4n(c(=O)c3c2)CCCCC4)c1,15µM*,13µM*,1%,-15,-4%,-6%
CN1C(=O)[C@@H]2[C@H](C1=O)[C@@H]1C(=O)Nc3ccccc3C(=O)N1[C@@H]2c1cccc(Br)c1,-7%,u,u,17,-9%,-1%
CN1CCN(C(CNC(=O)C(=O)Nc2ccccc2C#N)c2ccc3c(c2)OCO3)CC1 (stereo not given),1%,5%,3%,x,-2%,-2%
CCc1ccc(NC(=S)N2CCC(NC(=O)c3ccccc3OC)CC2)cc1,u,-4%,0%,-12,0%,5%
